Measured values published in ChEMBL document CHEMBL3988442, “University of Dundee, Small-Polar-MMV Screening Library” (2021).
About 13,000 (27%) of roughly 48,000 compounds showed an effect of 50% or more. The list shows a part of the results.

The molecules below were run on Wolbachia pipientis (assay: Anti-Wolbachia Cell-Based Screen). Conditions: 5 µM.
Type: functional
Parameters: scale not given: in the data most compounds retested in dose-response had high values
With `Cc1ccccc1CN1C[C@@H]2COC[C@]2(CNC(=O)C2CCC2)C1.O=C(O)C(F)(F)F` the “Percent Effect” value was 116.7%. With `CC(C(=O)N1CCCN(c2ccccc2C#N)CC1)n1cccn1` (stereo not drawn) the “Percent Effect” value was 129.1%. `Cc1nn(C)c2cnn(C(C)C(=O)NCc3cccnc3)c12` (stereo not drawn) was tested, and the “Percent Effect” value was 10.06%. `O=c1n(CC2COCCO2)nc(CC2CCNCC2)n1-c1ccccc1` (stereo not drawn) was tested, and the “Percent Effect” value was 28.69%. For `CCOc1ncc(NC(=O)c2ccco2)c(OCC)n1`, the “Percent Effect” value was 6.887%. `Cn1cccc1CNC(=O)CCCc1nnc2ccccn12` was tested, and the “Percent Effect” value was 14.24%. For `O=C(NCc1cccnc1)N[C@H]1CC[C@@]2(CCC(=O)N2CC2CC2)CC1.O=C(O)C(F)(F)F`, the “Percent Effect” value was 109.8%. For `CCN(CCNC(=O)C1CCCN(C(C)=O)C1)c1ccccc1C` (stereo not drawn), the “Percent Effect” value was 2.266%. In the case of `Cc1ccccc1CNc1ccc(S(N)(=O)=O)c(C(F)(F)F)c1`, the “Percent Effect” value is reported as -19.7%. For `CC(NC(=O)Nc1nnc(-c2ccccn2)s1)C(=O)OC(C)(C)C` (stereo not drawn), the “Percent Effect” value was 4.269%. `COc1ccc(CN2CCN(S(=O)(=O)c3cc(C(=O)O)cs3)CC2)cc1` was tested, and the “Percent Effect” value was 1.54%. With `Cc1cc(S(=O)(=O)NCC2CNCCOC2)c(C)cc1Cl` (stereo not drawn) the “Percent Effect” value was -6.904%. `CCCC(O)CN1CCC(=O)N(CCOC)Cc2cc3c(cc21)OCO3` (stereo not drawn) was tested, and the “Percent Effect” value was 110.9%. `CC(C)CC(CCO)CNC(=O)N1CCC1(C)C` (stereo not drawn) was tested, and the “Percent Effect” value was -13.05%. `CCC(C)N(Cc1cccnc1)Cc1cc2c(cc1Cl)OCO2` (stereo not drawn) was tested, and the “Percent Effect” value was -26.91%. For `Cc1nn(C)c(C)c1CCn1cncc1-c1ccc2c(c1)CC(C)N2C.Cl` (stereo not drawn), the “Percent Effect” value was 101.8%. `Cc1ccc(N2CCC3(CN(Cc4ccncc4)CCC3(F)F)C2)nn1.O=C(O)C(F)(F)F.O=C(O)C(F)(F)F` (stereo not drawn) was tested, and the “Percent Effect” value was 101.6%. For `O=C(c1ccc[nH]1)N(Cc1ccc(O)cc1)CC1CC1`, the “Percent Effect” value was -7.123%. For `Cc1noc(CN2Cc3ccccc3CC2c2nnc(C)o2)n1` (stereo not drawn), the “Percent Effect” value was 1.632%. In the case of `CN(Cc1ccco1)C[C@@H]1OC[C@H]2CN(Cc3nccs3)CC[C@H]21.O=C(O)C(F)(F)F.O=C(O)C(F)(F)F`, the “Percent Effect” value is reported as 3.908%. For `CCc1cnc(N)nc1NCc1ccc(OC)c(OC)c1`, the “Percent Effect” value was -14.4%. In the case of `Cc1ccc(NC2CCN(C(=O)c3ccsc3)CC2)nn1`, the “Percent Effect” value is reported as -4.871%. In the case of `CCCN1CCc2nc(SCc3ccccc3F)[nH]c(=O)c2C1`, the “Percent Effect” value is reported as 16.02%. For `COc1ccc(CC(=O)N2Cc3nccn3CC(CN(C)C)C2)cc1.O=C(O)C(F)(F)F` (stereo not drawn), the “Percent Effect” value was 100.3%. In the case of `Cc1cc(NC(=O)CNc2cccc(OC(F)F)c2C)n(C)n1`, the “Percent Effect” value is reported as -2.043%. For `CCCOCCN1CCC2(CC1)CC(c1ccccc1)C(=O)N2C` (stereo not drawn), the “Percent Effect” value was 4.457%. In the case of `CS(=O)(=O)N1CCOC2(CCCN(c3cnccn3)C2)C1.O=C(O)C(F)(F)F` (stereo not drawn), the “Percent Effect” value is reported as -3.383%. In the case of `COc1ccc(CNC(C)c2cccc(Cl)c2)c(OC)c1OC` (stereo not drawn), the “Percent Effect” value is reported as 0.8374%. In the case of `COc1cc(/C=C/c2ncc(C(=O)O)s2)cc(Cl)c1OC`, the “Percent Effect” value is reported as 96.03%. With `Cc1c(C)n(CC(O)CN2CCC(O)CC2)c2c(Cl)cccc12` (stereo not drawn) the “Percent Effect” value was 9.661%. `CCc1nnc2n1CCN(CCS(=O)(=O)c1ccccc1)C2` was tested, and the “Percent Effect” value was 5.511%. `CCS(=O)(=O)NCCNCc1cc(F)ccc1Br` was tested, and the “Percent Effect” value was 5.201%. For `CC(c1ccco1)N(C(=O)c1cccc(C#N)c1)C1CC1` (stereo not drawn), the “Percent Effect” value was -7.767%. For `COC(=O)c1ccc(CN2CCN(Cc3nc(C)no3)CC2)s1`, the “Percent Effect” value was 97.03%. `Cc1cc(N2CCN(Cc3ccsc3)C(CCO)C2)nc(N)n1` (stereo not drawn) was tested, and the “Percent Effect” value was 18.89%. `Cc1nccn1CCCn1cncc1-c1ccc2c(c1)CC(C)N2C.Cl` (stereo not drawn) was tested, and the “Percent Effect” value was 92.09%. In the case of `O=S(=O)(NCCSc1nncn1C1CC1)c1ccccc1`, the “Percent Effect” value is reported as 13.46%. In the case of `O=C(c1ccccn1)N1CC(S(=O)(=O)c2ccc(Cl)cc2)C1`, the “Percent Effect” value is reported as 113.3%.
